# Results taken from PubChem BioAssay (EPA / NIEHS).
# Inconclusive results are not listed. Active and inactive are the calls of the source. The calls were made as follows: active = hit-call score of the fitted dose curve at least 0.9, where 1 is the maximum; inconclusive = response in the unintended direction; inactive = score below 0.9.
# Columns and labels:
# [1] = TOX21_p53_BLA_p2_viability: Viability Assessment in the Tox21 HCT-116 p53 Agonism Beta-lactamase Assay, Phase 2 (AID 2283591);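 also: actives lower the ATP signal meaning cytotoxicity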
# How it was run: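 Cytotoxicity readout: CellTiter-Glo ATP luminescence, 30 min at room temperature, after the beta-lactamase read. Cells were HCT116 exposed 16 h at 37C to compounds pin-transferred at 217-fold dilution from DMSO stocks.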
# [2] = biological target: Cellular tumor antigen p53 (Homo sapiens) (UniProt P04637); assay: TOX21_p53_BLA_p2_ratio: Tox21 HCT-116 p53 Agonism Beta-lactamase Assay, Ratio, Phase 2 (AID 2283592)
# Cellular tumor antigen p53 (Homo sapiens), sequence (P04637 whole entry, looked up): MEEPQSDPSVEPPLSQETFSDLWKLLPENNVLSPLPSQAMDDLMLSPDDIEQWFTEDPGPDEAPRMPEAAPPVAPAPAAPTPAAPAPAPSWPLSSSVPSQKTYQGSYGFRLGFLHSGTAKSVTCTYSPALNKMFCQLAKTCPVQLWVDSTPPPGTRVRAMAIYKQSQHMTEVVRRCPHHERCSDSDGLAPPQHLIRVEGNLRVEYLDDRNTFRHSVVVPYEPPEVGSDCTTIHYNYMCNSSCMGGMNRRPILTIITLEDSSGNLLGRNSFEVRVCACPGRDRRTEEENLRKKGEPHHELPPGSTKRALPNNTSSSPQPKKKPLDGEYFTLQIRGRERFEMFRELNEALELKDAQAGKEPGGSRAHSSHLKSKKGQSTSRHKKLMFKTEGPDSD
# How it was run: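 Readout: blue/green (460/530 nm) FRET emission ratio after 2 h CCF4-AM loading at room temperature, excitation 405 nm. HCT116 p53 bla cells, 16 h compound exposure at 37C, 5% CO2; agonist direction fitted against DMSO baseline.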
# [3] = TOX21_p53_BLA_p3_viability: Viability Assessment in the Tox21 HCT-116 p53 Agonism Beta-lactamase Assay, Phase 3 (AID 2283593);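 also: cells exposed to compound for 16 h before reading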
# How it was run: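 Cellular ATP was quantified by CellTiter-Glo luminescence, read after 30 min at room temperature. Beforehand, HCT116 cells (4000/well) received compound 5 h post-seeding, 217-fold diluted from DMSO, then incubated 16 h at 37C.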
# [4] = biological target: Cellular tumor antigen p53 (Homo sapiens) (UniProt P04637); assay: TOX21_p53_BLA_p3_ratio: Tox21 HCT-116 p53 Agonism Beta-lactamase Assay, Ratio, Phase 3 (AID 2283596)
# How it was run: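 Cells were seeded at 4000/well, rested 5 h at 37C, then dosed with DMSO compound solutions (217-fold dilution) for 16 h. CCF4-AM substrate was loaded for 2 h at room temperature, and the 460/530 nm emission ratio was fitted for gain of signal versus DMSO.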
# [5] = TOX21_p53_BLA_p4_viability: Viability Assessment in the Tox21 HCT-116 p53 Agonism Beta-lactamase Assay, Phase 4 (AID 2283597);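 also: hits lower the luminescence signal meaning cytotoxicity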
# How it was run: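 ATP content by CellTiter-Glo luminescence, 30 min RT, read after the beta-lactamase ratio step. Cells: HCT116, 4000/well, compound added after 5 h, exposure 16 h at 37C. Signal loss = reduced viability.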
# [6] = biological target: Cellular tumor antigen p53 (Homo sapiens) (UniProt P04637); assay: TOX21_p53_BLA_p5_ratio: Tox21 HCT-116 p53 Agonism Beta-lactamase Assay, Ratio, Phase 5 (AID 2283599)
# How it was run: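 Beta-lactamase reporter ratio (blue 460 nm over green 530 nm, 405 nm excitation) after 2 h CCF4-AM loading, in HCT-116 cells exposed 16 h at 37 C to compounds pinned at 217-fold dilution. Increases relative to DMSO baseline scored.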
# [7] = biological target: Cellular tumor antigen p53 (Homo sapiens) (UniProt P04637); assay: TOX21_p53_BLA_p4_ratio: Tox21 HCT-116 p53 Agonism Beta-lactamase Assay, Ratio, Phase 4 (AID 2283601)
# How it was run: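 Signal is the blue/green (460nm/530nm) ratio of cleaved versus uncleaved CCF4-AM substrate, read after 2 h substrate loading. Cells were HCT116 carrying the p53-responsive beta-lactamase reporter, dosed 16 h at 37C, 5% CO2; CellTiter-Glo measured in parallel.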
# [8] = TOX21_p53_BLA_p5_viability: Viability Assessment in the Tox21 HCT-116 p53 Agonism Beta-lactamase Assay, Phase 5 (AID 2283600)
# How it was run: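 ATP luminescence (CellTiter-Glo, 30 min, RT) served as the viability read-out, with loss of signal indicating cytotoxicity. Compounds in DMSO were pinned at a 217-fold dilution onto 4000 cells/well and incubated 16 h, 37C.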
# PGR (gene 5241) = PGR (gene 5241) (UniProt P06401); assay: TOX21_PR_BLA_Followup_Antagonist_ratio: Tox21 HEK293 Progesterone Receptor (PR) Antagonism Beta-lactamase Follow-Up Assay, Ratio (AID 2283934);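 also: PR-UAS-bla HEK293T cells stimulated with 1 nM R5020 agonist for 16 hr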
# PGR (gene 5241), sequence (P06401 whole entry, looked up): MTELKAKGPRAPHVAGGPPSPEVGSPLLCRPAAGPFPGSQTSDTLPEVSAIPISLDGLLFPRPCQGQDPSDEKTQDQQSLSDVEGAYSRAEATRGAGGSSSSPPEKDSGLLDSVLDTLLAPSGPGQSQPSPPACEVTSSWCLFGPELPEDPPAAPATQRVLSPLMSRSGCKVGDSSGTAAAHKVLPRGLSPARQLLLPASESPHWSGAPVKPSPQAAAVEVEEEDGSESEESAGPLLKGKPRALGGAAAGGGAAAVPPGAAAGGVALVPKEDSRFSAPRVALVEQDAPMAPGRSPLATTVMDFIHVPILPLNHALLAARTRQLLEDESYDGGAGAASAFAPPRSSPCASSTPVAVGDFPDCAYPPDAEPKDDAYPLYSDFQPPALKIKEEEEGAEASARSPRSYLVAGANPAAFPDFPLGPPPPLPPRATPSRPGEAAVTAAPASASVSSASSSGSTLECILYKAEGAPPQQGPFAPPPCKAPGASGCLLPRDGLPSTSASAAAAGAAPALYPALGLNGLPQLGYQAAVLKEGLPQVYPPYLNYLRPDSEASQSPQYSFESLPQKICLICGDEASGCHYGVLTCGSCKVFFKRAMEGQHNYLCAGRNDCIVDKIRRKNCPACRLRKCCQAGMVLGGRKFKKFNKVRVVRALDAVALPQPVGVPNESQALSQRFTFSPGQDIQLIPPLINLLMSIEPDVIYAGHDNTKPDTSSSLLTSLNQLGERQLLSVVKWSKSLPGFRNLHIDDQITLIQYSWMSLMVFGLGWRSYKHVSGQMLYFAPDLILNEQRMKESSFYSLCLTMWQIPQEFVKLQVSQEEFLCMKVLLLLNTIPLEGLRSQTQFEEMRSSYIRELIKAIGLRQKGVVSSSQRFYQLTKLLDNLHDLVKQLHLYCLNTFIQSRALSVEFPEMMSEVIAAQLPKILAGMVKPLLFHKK
# How it was run: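 Cells are plated, rested 6 hr, then dosed with test compound in DMSO and challenged with 1 nM promegestone. After 16 hr incubation, substrate loading for 2 h at room temperature precedes fluorescence reading; viability is measured in the same wells.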
# [9] = TOX21_PR_BLA_Followup_Agonist_viability: Viability Assessment in the Tox21 HEK293 Progesterone Receptor (PR) Agonism Beta-lactamase Follow-Up Assay (AID 2283935);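 also: signal loss means lower viability so actives are cytotoxic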
# How it was run: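 Cells were plated in medium with 2% charcoal-stripped FBS and rested 6 hr. Compounds in DMSO were then added for 16 hr at 37C, followed by the FRET substrate step and CellTiter-Glo luminescence after 30 min.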
# [10] = TOX21_PR_BLA_Followup_Antagonist_viability: Viability Assessment in the Tox21 HEK293 Progesterone Receptor (PR) Antagonism Beta-lactamase Follow-Up Assay (AID 2283936);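 also: cells exposed to compound with R5020 agonist for 16 h; hits lower the luminescence signal meaning cytotoxicity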
# How it was run: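 PR-UAS-bla HEK293T cells in medium with 2% charcoal-stripped FBS were treated with compounds plus R5020 for 16 hr at 37C. After the beta-lactamase read, CellTiter-Glo was added to the same wells and luminescence read after 30 min at room temperature.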
# [11] = TOX21_PR_LUC_Followup_Agonist_viability: Viability Assessment in the Tox21 HEK293 Progesterone Receptor (PR) Agonism Luciferase Follow-Up Assay (AID 2283941);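 also: loss of signal means cytotoxicity so actives lower viability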
# How it was run: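 Multiplexed viability endpoint of the PR agonist luciferase follow-up: HEK293-PR-A-luc cells treated 16 h at 37C, with viability scored as decrease in CellTiter-Glo ATP signal.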
SMILES,outcome [1],outcome [2],outcome [3],outcome [4],outcome [5],outcome [6],outcome [7],outcome [8],AC50 (PGR (gene 5241)),outcome [9],outcome [10],outcome [11]
CCCC1C(CC)=CC(CC)=CN1c1ccccc1 (stereo not drawn),inactive,inactive,inactive,inactive,inactive,inactive,inactive,–,–,–,–,–
Nc1ccc(N=Nc2ccccc2)c(N)c1,inactive,inactive,inactive,inactive,inactive,–,inactive,inactive,–,–,–,–
COC(=O)c1ccc(C(=O)O)cc1,inactive,inactive,inactive,inactive,inactive,–,inactive,inactive,–,–,–,–
CN[C@@H]1[C@H](O)[C@H](NC)[C@H]2O[C@@]3(O)C(=O)C[C@@H](C)O[C@H]3O[C@@H]2[C@H]1O,inactive,inactive,inactive,inactive,inactive,–,inactive,inactive,–,–,–,–
O[C@@H]([C@H](O)[C@H](O)CBr)[C@H](O)CBr,inactive,inactive,inactive,inactive,inactive,–,inactive,inactive,–,–,–,–
CN(C1CCCCC1)S(=O)(=O)c1ccccc1N,inactive,inactive,inactive,inactive,inactive,–,inactive,inactive,25.7 µM (active),inactive,inactive,inactive
CC1=C2[C@H](/C=C(\C)C(=O)O)CC[C@@H](C)[C@H]2CC1,inactive,inactive,inactive,inactive,inactive,–,inactive,inactive,–,–,–,–
